# Screening data deposited in PubChem by National Center for Advancing Translational Sciences (NCATS).
# FUS yeast rescue: FUS proteinopathy suppression in yeast. S. cerevisiae FUS-expressing, growth rescue, OD600, 24 h. 390,000 compounds, 0.24% hits. Potency, µM (doses to about 76.6 µM), usual class: activators;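 note: plate controls were DMSO vehicle for no effect and reference control for full effect; nearly all actives have a fitted effect of over 55% in size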
#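 Read-out: OD at 600 nm after 24hr at 30C, reporting rescue of FUS-induced yeast toxicity. Cells at OD 0.005 in galactose (2%) minimal medium; compounds tested in a dilution series; CP55940 titration from 92uM final as control.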
# Abeta yeast res: A-beta toxicity reversal in yeast; yeast expressing A-beta42, growth rescue, OD600, 48 h; response scale: 0% DMSO, 100% iron-clioquinol control; 410,000 compounds, 0.063% hits; AID 1347071; Potency, µM (series often up to 46.1 µM), actives largely listed as activators; note: nearly all actives have a fitted effect of over 55% in size
#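 Yeast A-beta toxicity model in growth medium with pinned compounds, 48 h at 30 C; growth read as absorbance at 600 nm. Normalized to FeCl3/clioquinol equimolar mix (positive) and DMSO (negative).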
# aSyn yeast inh: inhibitors of alpha-synuclein toxicity in yeast. Potency, µM (highest dose often 46.1 µM), without a hit: top-dose growth rescue (activation), actives largely listed as activators. AID 652106. 370,000 compounds, 0.14% hits. Yeast expressing alpha-synuclein, growth rescue, BacTiter-Glo, 24 h; note: % of control where 0% means no effect; nearly all actives have a fitted effect of over 65% in size
#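 Rescue of yeast growth: cells expressing toxic alpha-synuclein, induced in galactose at OD600 0.02, incubated with compound 24 h at 30 C. ATP luminescence quantified growth; inhibitors of toxicity appear as activators.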
# TDP43 rescue: inhibitors of TDP-43 toxicity in yeast. TDP-43 expressing yeast growth rescue, BacTiter-Glo, 24 h. Potency, µM (top dose mostly 46.1 µM), for inactives: top-dose growth rescue (activation), usual class: activators. 410,000 compounds, 1.8% hits. AID 652104; note: % of control where 0% means no effect; nearly all actives have a fitted effect of over 50% in size
#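 Readout is BacTiter-Glo luminescence of cell growth, so inhibitors register as activators. TDP-43-expressing yeast at OD600=0.02 in galactose medium, after raffinose pregrowth to mid-log, were incubated with compound for 24 hr at 30 deg C.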
# The depositor's hits bear a star; i = inactive; ? = inconclusive; · = no result given; [ ] = remark or other dose. Sampled rows, rich in hits. Any-hit rate of the full collection: about 2.1%. Calls come from the whole dose curve; as a rule, active = well fitted curve in the direction sought with a large enough effect; inconclusive = small, poorly fitted or top-dose-only effect, or another doubt; inactive = no such curve, though single readings can be large; an effect the other way counts as inactive or inconclusive. Potency is the fitted concentration of half-maximal effect.
SMILES,FUS yeast rescue,Abeta yeast res,aSyn yeast inh,TDP43 rescue
Cc1cc(C)c(C)c(OCc2nc(-c3cccnc3)no2)c1,i,i,·,-14%
COc1ccc2nc(-c3ccccc3)cc(C(=O)OCC(=O)N3CCCCC3)c2c1,?,i,17%,?
COc1ccc(N2CCN(C(=O)c3cc4c(-c5cccc(OC)c5)nn(C)c4s3)CC2)cc1,?,i,0%,16µM*
CCOc1ccccc1NC(=O)Nc1ccc2nc(N3CCN(C)CC3)cc(C)c2c1,i,i,·,2%
O=C(CCc1ccccc1)Nc1cc(NC(=O)CCc2ccccc2)cc(C(=O)O)c1,i,i,2%,-18%[0.397 µM]
Cc1ccc(CNC(=O)C2CCN(S(=O)(=O)c3ccc4c(c3)CCCN4C(=O)C3CCC3)CC2)cc1,i,i,·,3%
CCOc1ccc(NC2SC(=O)N(Cc3ccccc3)C2=O)cc1 (stereo unspecified),i,?,·,13µM*
COc1cc(-c2nnc(SCC(=O)O)n2-c2ccccc2)cc(OC)c1OC,i,i,1%,·
CC(C)Oc1ccc(S(=O)(=O)N2CCCCC2)cc1NC(=O)C1CSC2(C)CCC(=O)N12 (stereo unspecified),i,i,-1%,3%
CC1C(=O)N2CCCc3cc(S(=O)(=O)N(C)Cc4ccccc4)cc1c32 (stereo unspecified),i,i,9%,20%
COc1cc(/C=C\C(=O)OCn2nnc3ccccc3c2=O)cc(OC)c1OC,i,i,?,20µM*
CCc1c(C2(O)CCCCC2)[nH]c2c(C(=O)OC)cc(Cl)cc12,i,i,-49%,-85%
O=[N+]([O-])c1ccccc1Oc1ccc(Cl)c2cccnc12,i,i,?,20µM*
COc1cccc(C(=O)Nc2cc(NC(=O)c3ccco3)ccc2OC)c1,i,i,1%,?
Cc1cc(C)nc(SCc2nnc(SCC(N)=O)o2)n1,i,i,4%,9%
COc1ccc(CC(=O)NC(=S)Nc2ccc(S(N)(=O)=O)cc2)cc1,·,i,0%,-9%
CC1CCN(c2ccccc2NC(=S)NC(=O)c2cccs2)CC1,i,i,1%,12%
COc1cccc(C(C)(O)c2nc(-c3csc4ccccc34)cs2)c1 (stereo unspecified),i,i,-1%,35µM*
Cc1ccc(-c2cc(-c3ccccc3)c(C#N)c(N)n2)o1,?,i,-65%,22µM*
COC(=O)N1C(=O)[C@@](Cc2ccccc2)(c2ccccc2)N1C(=O)OC,i,i,2%,?
CCC(=O)NC(=S)Nc1cccc(NC(=O)c2ccccc2C)c1,i,i,11%,3%
O=C(c1ccc2nc(-c3ccccc3)c(-c3ccccc3)nc2c1)N1CCCCC1,i,i,-1%,35µM*
O=C(CN1C(=O)C2C3C=CC(C3)C2C1=O)NCc1ccccc1 (stereo unspecified),i,i,2%,-11%
CCN1CCSc2ccc(C(=O)NCc3ccccc3Br)cc21,i,i,-8%,19%
O=C1C=C(c2cccc(Br)c2)C[C@@H](c2ccc(Cl)cc2)C1,i,i,8%,0%
SMILES,FUS yeast rescue,Abeta yeast res,aSyn yeast inh,TDP43 rescue
O=C(Nc1cccnc1)C1Cc2c(-c3ccc4c(c3)OCO4)ccnc2O1 (stereo unspecified),i,i,-3%,-49%
S=C(Nc1ccc(Cl)cc1Cl)Nc1ccccc1Oc1ccccc1,i,i,-5%,7%
COc1cccc(/C=N/NC(=O)C(=O)Nc2ccccc2OC(F)(F)C(F)F)c1O,i,i,22µM*,-2%
COC(=O)N1C(=O)[C@](Cc2ccccc2)(c2ccccc2)N1C(=O)OC,i,i,4%,18µM*
CCOc1cc(-c2ccc(OC(=O)c3ccc(C)cc3)c(OC)c2)cc(=O)c2c(C)oc(C)c12,?,i,·,18µM*
O=C(NCc1ccccc1)c1nc2ccccc2s1,i,i,-19%,22µM*
O=C(OCC(=O)c1c[nH]c2ccccc12)c1cncc(Br)c1,i,i,-5%[1.84 µM],11µM*
CCOC(=O)C1C(=O)C=C(c2ccc(Br)cc2)CC1c1ccco1 (stereo unspecified),i,i,4%,25µM*
Cc1cccc(-c2nc3nc(C)cc(NC(C)c4ccccc4)n3n2)c1 (stereo unspecified),i,i,-9%,25µM*
CSc1c(-c2ccccn2)c(N)nn1C(=O)C1CC1,i,i,13%,11µM*
O=C(COc1ccccc1Cl)NC(=S)Nc1ccccc1N1CCCC1,i,?,6%,16µM*
COc1ccc(-n2nnnc2SCC(=O)NCCc2ccccc2)cc1OC,i,i,-1%,-14%
CCCCC(=O)N1CCc2cc(OC)c(OC)cc2C1COc1ccc(C(=O)OCC)cc1 (stereo unspecified),?,i,23%,22µM*
Cc1onc(-c2ccccc2)c1C(=O)N/N=C/C(Br)=C/c1ccccc1,·,i,?,18µM*
COc1ccc(/C(C)=N/NC(=S)NCCc2ccccc2)cc1,i,13µM*,-8%,-18%[0.397 µM]
Cc1ccc(S(=O)(=O)N(C)C)cc1NC(=S)N1CCN(Cc2ccc3c(c2)OCO3)CC1,i,i,-2%,13%
Cc1ccc(C(=O)NC(C)c2ccc(C)c(C)c2)s1 (stereo unspecified),i,i,-9%,-11%
O=C(NCc1ccc(Cl)cc1)c1csc(-c2cccnc2)n1,i,i,-1%,16µM*
CC(=O)N1CCN(C(=O)c2cc3ccccc3o2)CC1,i,i,-3%,-9%
Cc1ccc(F)c(S(=O)(=O)NC(=O)C2(C)CCN2C(=O)C2(c3ccc(Cl)cc3)CCC2)c1 (stereo unspecified),i,i,-5%,?
CCOC(=O)/C=C/C(=O)Nc1ccc(Oc2ccccc2)cc1,i,i,-17%,18µM*
COc1cccc(C2=CC(=O)C[C@H](c3ccc(F)cc3)C2)c1,i,i,1%,?
Cc1ccc(N2C(=O)c3ccc(N)cc3C2=O)cc1C,i,i,2%,11µM*
COc1ccc(-c2noc(=O)n2Cc2ccc(F)cc2Cl)cc1,i,i,21%,?
CCOc1ncccc1C(=O)OCC(=O)N(CC)c1ccccc1,i,i,0%,13%
CCOC(=O)c1ccc2[nH]c3c(c2c1)CCCC3C(=O)OCC (stereo unspecified),i,i,-14%,?
Cc1ccc(Nc2nc(NCc3ccccc3)nc3ccsc23)c(C)c1,i,i,-12%,3%
COc1ccc(S(=O)(=O)N(C)Cc2cccs2)cc1Br,i,i,13%,16µM*
O=C(CC(=O)NC1CCCCC1)N/N=C/c1ccccc1[N+](=O)[O-],i,i,1%,-12%
